Publication PMC7862700, “An all-to-all approach to the identification of sequence-specific readers for epigenetic DNA modifications on cytosine”

Columns and labels:
Test in all cases: DAPPL (digital affinity profiling via proximity ligation, sequencing); 10 mM Tris-HCl pH 7.5, 50 mM NaCl, 1 mM DTT, 4% glycerol, room temperature, 30 min; GST-TFs on glutathione beads, 16-mer random dsDNA library, 0.1% formaldehyde crosslink after washing; high values mean tight binding
Details in all cases: protein: recombinant; tags: N-terminal GST; dsDNA, one strand shown
FLI1 = biological target: T1, FLI1 (Homo sapiens, UniProt Q01543 1-452)
T1 sequence: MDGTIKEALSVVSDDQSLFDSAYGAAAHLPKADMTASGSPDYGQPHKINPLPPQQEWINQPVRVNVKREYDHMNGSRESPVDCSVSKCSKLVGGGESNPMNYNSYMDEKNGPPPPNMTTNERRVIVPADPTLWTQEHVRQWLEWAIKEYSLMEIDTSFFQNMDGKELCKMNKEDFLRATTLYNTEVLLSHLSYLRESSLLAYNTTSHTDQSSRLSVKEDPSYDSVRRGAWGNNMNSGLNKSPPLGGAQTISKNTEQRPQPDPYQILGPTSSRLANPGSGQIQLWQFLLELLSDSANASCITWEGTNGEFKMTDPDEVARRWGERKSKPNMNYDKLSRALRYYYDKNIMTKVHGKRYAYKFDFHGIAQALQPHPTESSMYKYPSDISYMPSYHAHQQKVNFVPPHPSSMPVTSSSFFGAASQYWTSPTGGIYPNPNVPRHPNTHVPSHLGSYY
In short: (§1)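 Binding signal is defined as a hexamer's read frequency for one factor over its frequency for the tag-only sample. To obtain reads, GST-fused human transcription factors were expressed in yeast, captured on glutathione beads, barcoded with DNA and pooled with that sample. Pools met 200 nmole of a 16-mer random double-stranded DNA library in Tris/NaCl/DTT/glycerol buffer for 30 min at room temperature before washing, 0.1% formaldehyde crosslinking, proximity ligation (BsaI/T4 ligase, 1 h, 37 °C), PCR and Illumina NextSeq500 sequencing.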

ELK1 = biological target: T2, ELK1 (Homo sapiens, UniProt P19419 1-428)
T2 sequence: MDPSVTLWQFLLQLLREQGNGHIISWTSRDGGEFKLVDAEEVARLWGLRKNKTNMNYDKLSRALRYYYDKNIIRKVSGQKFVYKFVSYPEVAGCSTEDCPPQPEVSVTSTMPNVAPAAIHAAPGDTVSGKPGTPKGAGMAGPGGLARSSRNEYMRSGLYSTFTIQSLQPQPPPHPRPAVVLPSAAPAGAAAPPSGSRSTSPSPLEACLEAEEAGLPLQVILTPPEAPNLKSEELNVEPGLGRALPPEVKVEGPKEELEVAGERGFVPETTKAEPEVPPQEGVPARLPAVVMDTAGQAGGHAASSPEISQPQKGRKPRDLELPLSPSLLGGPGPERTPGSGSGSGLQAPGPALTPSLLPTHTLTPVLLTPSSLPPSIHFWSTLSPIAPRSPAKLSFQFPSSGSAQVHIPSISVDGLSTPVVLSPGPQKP
In short: as §1

GABPA = biological target: T3, GABPA (Homo sapiens, UniProt Q06546 1-454)
T3 sequence: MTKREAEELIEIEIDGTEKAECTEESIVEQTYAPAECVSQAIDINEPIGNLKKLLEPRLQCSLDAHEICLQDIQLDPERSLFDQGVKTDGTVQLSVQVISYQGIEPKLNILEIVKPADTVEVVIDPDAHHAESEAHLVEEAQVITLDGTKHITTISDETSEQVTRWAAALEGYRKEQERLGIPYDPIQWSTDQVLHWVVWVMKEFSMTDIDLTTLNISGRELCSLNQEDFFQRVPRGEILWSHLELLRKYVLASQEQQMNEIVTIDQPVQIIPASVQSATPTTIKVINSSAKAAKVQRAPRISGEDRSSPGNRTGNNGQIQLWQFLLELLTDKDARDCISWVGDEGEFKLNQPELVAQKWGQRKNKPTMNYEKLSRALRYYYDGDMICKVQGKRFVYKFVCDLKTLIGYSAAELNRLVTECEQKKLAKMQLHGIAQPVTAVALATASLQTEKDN
In short: as §1

ERG = biological target: T4, ERG (Homo sapiens, UniProt P11308 1-479)
T4 sequence: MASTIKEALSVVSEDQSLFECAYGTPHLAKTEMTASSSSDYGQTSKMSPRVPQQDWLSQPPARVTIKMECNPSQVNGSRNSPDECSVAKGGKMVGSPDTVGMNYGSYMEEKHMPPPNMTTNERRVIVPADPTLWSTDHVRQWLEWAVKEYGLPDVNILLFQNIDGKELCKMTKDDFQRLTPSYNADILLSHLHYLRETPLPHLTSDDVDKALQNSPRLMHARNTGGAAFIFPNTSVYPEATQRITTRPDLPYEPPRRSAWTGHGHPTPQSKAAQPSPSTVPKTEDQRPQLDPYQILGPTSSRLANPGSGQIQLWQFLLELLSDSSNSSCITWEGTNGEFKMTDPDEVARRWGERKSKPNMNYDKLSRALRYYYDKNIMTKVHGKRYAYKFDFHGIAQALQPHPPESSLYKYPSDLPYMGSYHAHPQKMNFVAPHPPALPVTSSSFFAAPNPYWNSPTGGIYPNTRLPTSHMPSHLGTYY
In short: as §1

ELF1 = ELF1 (Homo sapiens, UniProt P32519 1-619)
In short: as §1

EHF = biological target: T5, EHF (Homo sapiens, UniProt Q9NZC4 1-300)
T5 sequence: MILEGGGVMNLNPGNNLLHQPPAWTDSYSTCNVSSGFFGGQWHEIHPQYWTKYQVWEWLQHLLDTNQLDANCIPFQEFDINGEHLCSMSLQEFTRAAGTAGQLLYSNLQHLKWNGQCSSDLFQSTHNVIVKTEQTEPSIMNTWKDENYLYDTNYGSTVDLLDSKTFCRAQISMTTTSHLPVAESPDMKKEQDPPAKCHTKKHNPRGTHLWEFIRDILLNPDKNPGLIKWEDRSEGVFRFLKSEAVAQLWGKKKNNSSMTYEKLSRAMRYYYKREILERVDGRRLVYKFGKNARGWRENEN
In short: as §1

SPI1 = SPI1 (Homo sapiens, UniProt P17947 1-270)
In short: as §1

SPIB = SPIB (Homo sapiens, UniProt Q01892 1-262)
In short: as §1

ELK3 = biological target: T6, ELK3 (Homo sapiens, UniProt P41970 1-407)
T6 sequence: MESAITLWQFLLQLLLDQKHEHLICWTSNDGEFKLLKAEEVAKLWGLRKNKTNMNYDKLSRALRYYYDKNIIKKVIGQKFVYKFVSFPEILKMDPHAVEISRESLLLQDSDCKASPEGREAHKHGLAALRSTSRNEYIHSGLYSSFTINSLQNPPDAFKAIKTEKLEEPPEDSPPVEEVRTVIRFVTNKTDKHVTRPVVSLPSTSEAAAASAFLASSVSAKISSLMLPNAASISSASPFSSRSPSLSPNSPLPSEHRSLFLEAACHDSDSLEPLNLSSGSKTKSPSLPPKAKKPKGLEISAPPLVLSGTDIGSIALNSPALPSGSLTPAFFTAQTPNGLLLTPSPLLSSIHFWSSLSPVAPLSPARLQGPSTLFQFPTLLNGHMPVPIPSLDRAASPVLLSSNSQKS
In short: as §1

SPIB, sequence (Q01892 whole entry): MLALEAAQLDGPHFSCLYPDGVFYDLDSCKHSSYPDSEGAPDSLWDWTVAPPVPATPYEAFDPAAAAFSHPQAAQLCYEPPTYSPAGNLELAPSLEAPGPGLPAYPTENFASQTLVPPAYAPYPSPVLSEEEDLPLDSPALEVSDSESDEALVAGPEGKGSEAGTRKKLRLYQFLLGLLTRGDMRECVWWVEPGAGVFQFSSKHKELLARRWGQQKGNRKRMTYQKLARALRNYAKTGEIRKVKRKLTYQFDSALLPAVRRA
ELF1, sequence (P32519 whole entry): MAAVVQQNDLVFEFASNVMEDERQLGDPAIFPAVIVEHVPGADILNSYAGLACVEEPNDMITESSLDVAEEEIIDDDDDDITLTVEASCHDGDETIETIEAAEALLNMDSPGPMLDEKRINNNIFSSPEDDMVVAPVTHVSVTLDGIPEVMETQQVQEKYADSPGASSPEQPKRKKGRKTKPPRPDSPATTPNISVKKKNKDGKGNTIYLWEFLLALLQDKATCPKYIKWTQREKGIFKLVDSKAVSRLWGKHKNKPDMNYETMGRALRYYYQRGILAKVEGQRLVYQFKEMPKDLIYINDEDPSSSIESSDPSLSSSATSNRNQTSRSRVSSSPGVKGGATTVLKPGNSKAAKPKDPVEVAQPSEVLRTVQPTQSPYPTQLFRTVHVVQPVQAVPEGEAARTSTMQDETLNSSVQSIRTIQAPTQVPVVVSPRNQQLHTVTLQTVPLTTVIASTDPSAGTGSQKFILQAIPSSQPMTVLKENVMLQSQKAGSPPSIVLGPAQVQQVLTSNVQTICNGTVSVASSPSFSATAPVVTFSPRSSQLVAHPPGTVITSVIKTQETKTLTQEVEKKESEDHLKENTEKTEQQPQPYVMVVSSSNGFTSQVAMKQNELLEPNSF

Sequence | binding signal (FLI1) | binding signal (ELK1) | binding signal (GABPA) | binding signal (ERG) | binding signal (ELF1) | binding signal (EHF) | binding signal (SPI1) | binding signal (SPIB) | binding signal (ELK3)
TCACTG | 1.21 fold enrichment (6-mer frequency, TF over GST control) | 1.16 fold enrichment (6-mer frequency, TF over GST control) | 1.22 fold enrichment (6-mer frequency, TF over GST control) | 1.27 fold enrichment (6-mer frequency, TF over GST control) | 1.26 fold enrichment (6-mer frequency, TF over GST control) | 1.18 fold enrichment (6-mer frequency, TF over GST control) | 1.15 fold enrichment (6-mer frequency, TF over GST control) | 1.3 fold enrichment (6-mer frequency, TF over GST control) | 1.2 fold enrichment (6-mer frequency, TF over GST control)
TTGTGT | 1.25 fold enrichment (6-mer frequency, TF over GST control) | 1.28 fold enrichment (6-mer frequency, TF over GST control) | 1.15 fold enrichment (6-mer frequency, TF over GST control) | 1.12 fold enrichment (6-mer frequency, TF over GST control) | 1.18 fold enrichment (6-mer frequency, TF over GST control) | 1.08 fold enrichment (6-mer frequency, TF over GST control) | 1.09 fold enrichment (6-mer frequency, TF over GST control) | 1.25 fold enrichment (6-mer frequency, TF over GST control) | 1.22 fold enrichment (6-mer frequency, TF over GST control)
CCCGAA | 1.44 fold enrichment (6-mer frequency, TF over GST control) | 1.26 fold enrichment (6-mer frequency, TF over GST control) | 1.51 fold enrichment (6-mer frequency, TF over GST control) | 1.18 fold enrichment (6-mer frequency, TF over GST control) | 1.39 fold enrichment (6-mer frequency, TF over GST control) | 1.3 fold enrichment (6-mer frequency, TF over GST control) | 1.36 fold enrichment (6-mer frequency, TF over GST control) | 1.27 fold enrichment (6-mer frequency, TF over GST control) | 1.2 fold enrichment (6-mer frequency, TF over GST control)
TCTACC | 1.54 fold enrichment (6-mer frequency, TF over GST control) | 1.67 fold enrichment (6-mer frequency, TF over GST control) | 1.58 fold enrichment (6-mer frequency, TF over GST control) | 1.61 fold enrichment (6-mer frequency, TF over GST control) | 1.59 fold enrichment (6-mer frequency, TF over GST control) | 1.61 fold enrichment (6-mer frequency, TF over GST control) | 1.54 fold enrichment (6-mer frequency, TF over GST control) | 1.68 fold enrichment (6-mer frequency, TF over GST control) | 1.43 fold enrichment (6-mer frequency, TF over GST control)
GCTTAC | 1.19 fold enrichment (6-mer frequency, TF over GST control) | 1.12 fold enrichment (6-mer frequency, TF over GST control) | 1.05 fold enrichment (6-mer frequency, TF over GST control) | 1.19 fold enrichment (6-mer frequency, TF over GST control) | 1.15 fold enrichment (6-mer frequency, TF over GST control) | 1.16 fold enrichment (6-mer frequency, TF over GST control) | 1.12 fold enrichment (6-mer frequency, TF over GST control) | 1.12 fold enrichment (6-mer frequency, TF over GST control) | 1.23 fold enrichment (6-mer frequency, TF over GST control)
GATTCC | 1.19 fold enrichment (6-mer frequency, TF over GST control) | 1.05 fold enrichment (6-mer frequency, TF over GST control) | 1.08 fold enrichment (6-mer frequency, TF over GST control) | 1.2 fold enrichment (6-mer frequency, TF over GST control) | 1.18 fold enrichment (6-mer frequency, TF over GST control) | 1.15 fold enrichment (6-mer frequency, TF over GST control) | 1.14 fold enrichment (6-mer frequency, TF over GST control) | 1.16 fold enrichment (6-mer frequency, TF over GST control) | 1.17 fold enrichment (6-mer frequency, TF over GST control)
TCTCCC | 1.66 fold enrichment (6-mer frequency, TF over GST control) | 1.68 fold enrichment (6-mer frequency, TF over GST control) | 1.74 fold enrichment (6-mer frequency, TF over GST control) | 1.54 fold enrichment (6-mer frequency, TF over GST control) | 1.63 fold enrichment (6-mer frequency, TF over GST control) | 1.73 fold enrichment (6-mer frequency, TF over GST control) | 1.47 fold enrichment (6-mer frequency, TF over GST control) | 1.71 fold enrichment (6-mer frequency, TF over GST control) | 1.75 fold enrichment (6-mer frequency, TF over GST control)
AACTAA | 1.39 fold enrichment (6-mer frequency, TF over GST control) | 1.27 fold enrichment (6-mer frequency, TF over GST control) | 1.38 fold enrichment (6-mer frequency, TF over GST control) | 1.33 fold enrichment (6-mer frequency, TF over GST control) | 1.42 fold enrichment (6-mer frequency, TF over GST control) | 1.42 fold enrichment (6-mer frequency, TF over GST control) | 1.38 fold enrichment (6-mer frequency, TF over GST control) | 1.41 fold enrichment (6-mer frequency, TF over GST control) | 1.4 fold enrichment (6-mer frequency, TF over GST control)
